Results: PubChem BioAssay (NCATS)
Results filed as inconclusive are left out. Calls of active or inactive are those of the source. Calls come from the whole dose curve; as a rule, active = well fitted cell-killing curve with a large enough effect; inconclusive = small, poorly fitted or top-dose-only effect, or effect the other way; inactive = no such curve, though single readings can be large or run the other way.

assay: Viability qHTS for spleen associated tyrosine kinase inhibitor (SYKi) drug resistant MV4-11 cells (AID 1963824); settings: SYKi-resistant MV4-11 viability, CellTiter-Glo, 72 h; series mostly up to 45 µM; note: nearly all actives have a fitted effect of over 35% in size
Outline: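 SYK-inhibitor-resistant MV4-11 AML cells were seeded at 500 per well onto compound and cultured 72 hours (37 °C, 5% CO2). CellTiter-Glo was then added, and after 10 min at room temperature, luminescence gave viability.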
Potency is the fitted concentration of half-maximal effect.

SMILES | Potency
CCC(C)C1NC(=O)C(C(C)=O)=C1O (centres undefined) | 29.8 µM (active)
COc1cc(C(=O)O[C@H]2[C@@H]3C=CO[C@@H](O[C@@H]4O[C@H](CO)[C@@H](O)[C@H](O)[C@H]4O)[C@@H]3[C@@]3(CO)O[C@@H]23)ccc1O | inactive
COc1ccc(CC2C(=O)NC(C)C(=O)N(C)C3Cc4ccc(cc4)Oc4cc(ccc4OC4OC(CO)C(O)C(O)C4O)CC(C(=O)NC(C)C(=O)NC(CCC(=O)O)C(=O)N2C)N(C)C3=O)cc1 (centres undefined) | 0.618 µM (active)
CC1N=C(N)OC1c1ccccc1 (centres undefined) | inactive
CC(=O)OC[C@]12C[C@H](OC(=O)CC(C)C)C(C)=C[C@H]1O[C@@H]1[C@H](O)[C@@H](O)[C@@]2(C)[C@]12CO2 | 0.0089 µM (active)
O=C(C[C@@H]1NCCC[C@H]1O)Cn1cnc2ccccc2c1=O | 0.231 µM (active)
CCCCCn1cc(C(=O)Cc2ccccc2OC)c2ccccc21 | 20.6 µM (active)
CC(=O)C1CCC2C3CCC4C[C@@H](O)CCC4(C)C3CCC12C (some centres undefined) | 14.6 µM (active)
CC(C)C(=O)O[C@H]1[C@@H]2[C@H](C)C(=O)O[C@@H]2C[C@@H](C)[C@@H]2C=CC(=O)[C@]21C | 2.27 µM (active)
